A short description of assay [1]: sensitizers of A549 cells to miR-34 induction, primary screen, imaging, A549 dox-inducible miR-34, nuclei and caspase counts (AID 1347080). Note: test concentration not given here. The settings on record: A549 miR-34 inducible, Hoechst nuclei count, 48 h.
Assay [2] in a line: survival rescue of mitochondrial mutant cells in low glucose, primary screen, MELAS cybrids, Rieske KO mouse fibroblasts, CellTiter-Glo (AID 1508586;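 active = mean z-score across replicates of 1.96 or higher in either the MELAS or the Rieske mutant cell line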;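 note: test concentration not given here; z relative to plate mean and SD of compound and empty wells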). On the technique in general: Cellular ATP, detected with luciferase, serves as a proxy for viable cell number.
A short description of assay [3]: viability rescue of complex I mutant cybrids, primary screen, cell-based, galactose medium, ATP luminescence (AID 1645843;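 active = z-score of at least 1.8 in each of two replicates, scored against plate mean and spread of sample wells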;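 note: positive z means more ATP and so rescue of galactose-driven cybrid death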). The conditions noted are these: complex I mutant cybrid cells, 72 h, stronger effect = higher value.
The mark [4] stands for this setting: stronger effect = lower value, cell number ratio, induced over uninduced.
The mark [5] stands for this setting: measured here: relative caspase fold change +Dox/-Dox.
The mark [6] stands for this setting: measured here: total cells with miR-34 induction, stronger effect = lower value.
Where [7] appears, read: measured here: total cells without miR-34 induction.
Where [8] appears, read: MELAS cybrid survival, CellTiter-Glo 48 h, stronger effect = higher value.
[9] abbreviates: Rieske KO mouse fibroblast survival, CellTiter-Glo 72 h.

Several values for one entry are separate records, joined by “and”; a condition that tells them apart may be missing. Identical values can stand only once. Activity calls are given as the source filed them.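 Rule for the calls, unless noted: active = compounds whose cell count with miR-34 switched on is under 0.7 times the count with it off; inactive = the rest.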

Regarding `Cc1nc2ccc(-c3ncnc4sccc34)cc2c(=O)[nH]1`, the fold change is 0.886 (inactive) in assay [1] (setting [4]) and 1.29 in assay [1] (setting [5]). The cell count in assay [1] (setting [6]) came out at 9390; in assay [1] (setting [7]) it was 10600. In addition, the figures for the z-score in assay [2] (setting [8]), in assay [2] (setting [9]) and in assay [3] were 0.107 (inactive), 0.235 and -0.465 (inactive), respectively.

In the case of `Cc1cccc(CN2CCN(c3ncnc4sccc34)CC2=O)c1`, the fold change is 0.946 (inactive) in assay [1] (setting [4]) and 2.04 in assay [1] (setting [5]). The cell count in assay [1] (setting [6]) was 4670; in assay [1] (setting [7]) it was 4940. In addition, the values for the z-score in assay [2] (setting [8]), in assay [2] (setting [9]) and in assay [3] were -0.529 (inactive), -0.501 and 2.43 (inactive), respectively.

Turning to `CC(C)(O)c1ccccc1CCC(SCC1(CC(=O)O)CC1)c1cccc(C=Cc2ccc3ccc(Cl)cc3n2)c1` (stereo unspecified), the fold change in assay [1] (setting [4]) is 0.925 (inactive) and 0.834 (inactive); in assay [1] (setting [5]), 1.67 and 2.27. In addition, the cell count in assay [1] (setting [6]) was 8950 and 7950; in assay [1] (setting [7]), 9680 and 9540. In addition, the z-score in assay [2] (setting [8]) was -0.195 (inactive); in assay [2] (setting [9]), -0.136; in assay [3], 0.25 (inactive).

Take `O=C(O)c1ccc(B(O)O)cc1`: the fold change in assay [1] (setting [4]) is 0.887 (inactive); in assay [1] (setting [5]), 0.4. Also, the figures for the cell count in assay [1] (setting [6]) and in assay [1] (setting [7]) were 8340 and 9400, respectively. Besides, the z-score was 0.638 (inactive) in assay [2] (setting [8]), 0.194 in assay [2] (setting [9]) and 0.105 (inactive) in assay [3].

On to `CN1CCN(Cc2ccc3sccc3c2)CC1CCO` (stereo unspecified), for which the fold change was 0.86 (inactive) in assay [1] (setting [4]) and 1.5 in assay [1] (setting [5]). In addition, the values for the cell count in assay [1] (setting [6]) and in assay [1] (setting [7]) were 8240 and 9580, respectively. In addition, the z-score in assay [2] (setting [8]) was 0.0101 (inactive); in assay [2] (setting [9]) it was -0.424; in assay [3], -0.48 (inactive).

For the compound `COc1cccc(-c2cccc(N)n2)c1F`, the fold change was 0.943 (inactive) in assay [1] (setting [4]) and 0.993 in assay [1] (setting [5]). The results for the cell count in assay [1] (setting [6]) and in assay [1] (setting [7]) were 9590 and 10200, respectively. The results for the z-score in assay [2] (setting [8]), in assay [2] (setting [9]) and in assay [3] were 0.104 (inactive), -0.26 and -0.59 (inactive), respectively.

In the case of `Cc1nn(C)c(C)c1-c1ccnc(N2CCCC2c2nc(-c3cccnc3)no2)n1` (stereo unspecified), the fold change in assay [1] (setting [4]) is 0.869 (inactive); in assay [1] (setting [5]), 1.21. The cell count in assay [1] (setting [6]) worked out at 6880; in assay [1] (setting [7]) it was 7910. Also, the z-score in assay [2] (setting [8]) is -0.00142 (inactive); in assay [2] (setting [9]) it was 0.462; in assay [3], -0.385 (inactive).

`CC(=O)N1CCCC(Cn2cnc3scc(-c4cc(C)ccc4C)c3c2=O)C1` (stereo unspecified): the fold change is 0.917 (inactive) in assay [1] (setting [4]) and 1.14 in assay [1] (setting [5]). The cell count in assay [1] (setting [6]) was 8240; in assay [1] (setting [7]) it was 8990. The z-score was -0.328 (inactive) in assay [2] (setting [8]), -0.378 in assay [2] (setting [9]) and 0.155 (inactive) in assay [3].

The values above are taken from PubChem BioAssay.
